IMPase inh: membrane-permeable compound that blocks inositol monophosphatase | P97697 | CHO-M1 cells, IP1 accumulation, HTRF TR-FRET ratio | inhibition (IP1 accumulation), % at 46.1 µM | 120,000 tested, under 10 active; active means well fitted curve in the direction sought with a large enough effect in the signal ratio, not every such curve was filed as active; inconclusive means small, poorly fitted or top-dose-only effect, or a change in a side signal; inactive means no such curve, though single readings can be large or run the other way; the % refers to the signal ratio;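 further: cells stimulated with carbachol in lithium chloride buffer; plate controls were DMSO basal wells for no effect and reference inhibitor wells for full effect; higher means more IMPase inhibition seen as more IP1 and lower FRET ratio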
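Measured: the HTRF emission ratio (665/620 nm) plus the 620 nm donor channel, each fitted to the Hill equation to give AC50. Cells were CHO-M1 given compounds up to 46 uM and a 30 min carbachol stimulation at 37C.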
HTT cytoprotect: Huntington cell model cytoprotection by ATP luminescence; PC12 HTT-Q103 induced, cytoprotection, ATP luminescence, 40 h; Potency, µM (doses to about 56.4 µM), without a hit: cytoprotection (ATP increase), usual class: activators; hit rate 0.14% among 230,000; further: potency means the concentration at half of the fitted maximal effect; % of control where 0% means no effect; nearly all actives have a fitted effect of over 45% in size
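Rat PC12, Q103 Htt exon1-GFP fusion, ecdysone promoter; tebufenozide inducer 100 nM final; compound titration; qHTS, 1500 cells/well; ATPlite luminescent read.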
ALDH1A1 inh: ALDH1A1 (human) enzyme inhibition; P00352; Purified ALDH1A1, NADH fluorescence, propionaldehyde substrate; Potency, µM (doses to about 75.3 µM), inactives show at the top dose activity, negative = inhibition, hits mostly inhibitors; hit rate 7.3% among 220,000; active means well fitted inhibition curve with a large enough effect, not every such curve was filed as active; inconclusive means small, poorly fitted or top-dose-only effect, or another doubt; inactive means no such curve, though single readings can be large or run the other way;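 further: potency means the concentration at half of the fitted maximal effect; plate controls were no enzyme wells and a reference inhibitor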
Target sequence (P00352 whole entry, looked up): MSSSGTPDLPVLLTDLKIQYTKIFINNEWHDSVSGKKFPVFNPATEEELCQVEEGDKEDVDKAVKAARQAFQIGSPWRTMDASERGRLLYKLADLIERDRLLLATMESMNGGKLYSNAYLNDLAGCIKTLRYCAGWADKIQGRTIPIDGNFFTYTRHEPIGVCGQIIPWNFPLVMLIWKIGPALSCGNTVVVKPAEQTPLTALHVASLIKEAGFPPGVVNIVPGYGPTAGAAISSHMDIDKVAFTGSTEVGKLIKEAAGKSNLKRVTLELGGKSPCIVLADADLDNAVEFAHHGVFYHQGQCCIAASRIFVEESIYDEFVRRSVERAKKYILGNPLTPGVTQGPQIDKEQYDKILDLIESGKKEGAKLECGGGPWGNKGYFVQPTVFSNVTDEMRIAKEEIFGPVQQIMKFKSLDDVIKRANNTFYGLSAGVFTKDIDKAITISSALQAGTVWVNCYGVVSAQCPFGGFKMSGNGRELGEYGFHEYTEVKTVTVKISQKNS
HTT aggregate: inhibitors of mutant huntingtin aggregate formation in PC12 cells; PC12 HttQ103-GFP aggregates, Acumen cytometry, 40 h; hit rate 1.1% among 220,000; Potency, µM (titrated, usually from 46.1 µM), without a hit: at the highest dose activity change, negative = inhibition, usual class: inhibitors; further: potency means the concentration at half of the fitted maximal effect; on the % scale 0 is the no-effect control and ±100 the full control effect; nearly all actives have a fitted effect of over 60% in size
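Huntingtin Q103 exon 1–GFP aggregates in induced PC12 cells (100 nM tebufenozide) were quantified by cytometry from lysates, with compounds dosed in titration.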
HPGD inh: HPGD (human) dehydrogenase inhibition. Potency, µM, without a hit: at the highest dose activity change, negative = inhibition, hits mostly inhibitors. P15428. purified HPGD, NADH fluorescence kinetic, PGE2 substrate. hit rate 4.3% among 150,000; active means well fitted inhibition curve with a large enough effect, not every such curve was filed as active; inconclusive means small, poorly fitted or top-dose-only effect, or another doubt; inactive means no such curve, though single readings can be large or run the other way; further: potency means the concentration at half of the fitted maximal effect; on the % scale 0 is the no-effect control and ±100 the full control effect
Target sequence (P15428 whole entry, looked up): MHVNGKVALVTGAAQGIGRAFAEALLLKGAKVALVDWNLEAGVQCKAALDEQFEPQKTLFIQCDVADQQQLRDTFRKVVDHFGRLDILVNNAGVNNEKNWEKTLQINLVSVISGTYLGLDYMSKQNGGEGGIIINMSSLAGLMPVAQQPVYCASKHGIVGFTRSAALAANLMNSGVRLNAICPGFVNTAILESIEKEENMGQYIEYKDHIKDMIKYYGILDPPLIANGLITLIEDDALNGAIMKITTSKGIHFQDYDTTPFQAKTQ
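NADH formation kinetics: reaction with 30 uM PGE2 and 1 mM NAD+ (final), 20 nM enzyme, Tris-HCl pH 8 with Tween 20, after 15 min compound preincubation at room temperature. Fluorescence change, last versus first of five reads.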
IMPase Li cell: IMPase inhibition in cells with lithium potentiation. Potency, µM (doses to about 59.4 µM), inactives show at the top dose activity, negative = IMPase inhibition, usual class: inhibitors. CHO-M1 cells, IP1 TR-FRET (IP-One), carbachol + lithium. hit rate 0.35% among 210,000;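 further: IP1 builds up when IMPase is blocked and the TR-FRET signal falls; potency means the concentration at half of the fitted maximal effect; plate controls were basal vehicle for no effect and high inhibitor control for full effect; nearly all actives have a fitted effect of over 50% in size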
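Test compounds were applied to CHO-M1 cells previously cultured for 16–30 h at 2000 per well. A small lithium amount accompanied them; after 30 min at 37C, IP1 was quantified by TR-FRET.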
* marks the source's active call; other numbers are inactive results; ? = inconclusive; . = no result given; [ ] = another dose, or the depositor's remark. An excerpt weighted towards active compounds, which were near 9.4% of everything screened. Unless noted, the call rests on the fitted dose curve; in most records, active means well fitted curve in the direction sought with a large enough effect; inconclusive means small, poorly fitted or top-dose-only effect, or another doubt; inactive means no such curve, though single readings can be large; an effect the other way counts as inactive or inconclusive.

SMILES	IMPase inh	HTT cytoprotect	ALDH1A1 inh	HTT aggregate	HPGD inh	IMPase Li cell
CCn1c(=O)c(C(=O)Nc2nc3ccccc3[nH]2)c(O)c2ccccc21	4	-35%	9%	10µM*	-7%	4%[38.3 µM]
Cc1ccc(CNC(=O)CN2CCCC(C)C2)cc1 (configuration not stated)	3	-6%	-1%	7%[1.84 µM]	14µM*	37%[38.3 µM]
CCOc1cccc(C(=O)Nc2ccc3oc(-c4ccncc4)nc3c2)c1	-7	.	.	.	.	.
COc1cc2c(cc1OC)-c1cc3nc4ccccc4nc3n1C(C)(C)C2	-7	-2%	?	.	?	5%
S=C(c1ccc(-c2ccc(Cl)c(Cl)c2)o1)N1CCOCC1	-15	-11%[10 µM]	8.9µM*	4%	25µM*	-2%[38.3 µM]
C=C(C)CC1(c2ccccc2)Oc2ccccc2-c2nc3cc(Cl)c(Cl)cc3nc21 (configuration not stated)	.	5%[10 µM]	-17%[13.5 µM]	.	.	.
COc1ccccc1N1C(=O)c2ccccc2NC1c1ccncc1 (configuration not stated)	-1	12%[10 µM]	?	-13%	-26%	0%
CCCc1cc(COC)c(C#N)c(=O)[nH]1	.	-7%[10 µM]	?	.	?	-4%
COC(=O)C1C(c2ccc(OC)c(OC)c2)NC(c2ccc(OC)c(OC)c2)C(C(=O)OC)S1(=O)=O (configuration not stated)	6	0%[1.9 µM]	-2%	-8%	-7%	10%
CCOc1ccc(CNC(=S)N/N=C\c2ccc([N+](=O)[O-])cc2)cc1	0	2%[10 µM]	3.2µM*	2%	-23%	14%[38.3 µM]
CSCCC(Nc1ncnc2ccc(Br)cc12)C(=O)O (configuration not stated)	-27	-15%[10 µM]	?	-8%	-19%	10µM*
COc1ccc(S(=O)(=O)N(CCc2ccccc2)CC(=O)Nc2cc(C)cc(C)c2)cc1OC	1	.	.	.	.	.
CCOC(=O)C1=NN(c2ccccc2)C(=O)/C1=C\c1ccc(N(C)C)cc1	-2	7%[10 µM]	1.6µM*	-29%	13µM*	13%
COc1ccc(N2C(=O)CC(N3CCN(S(=O)(=O)c4c(F)cccc4F)CC3)C2=O)cc1OC (configuration not stated)	-3	1%	14µM*	-15%	-17%	14%[38.3 µM]
COc1ccc(N(CCCN2C(=O)c3cccc4cccc(c34)C2=O)C(=O)c2cccc(OC)c2)cc1	5	-35%[10 µM]	8.9µM*	-12%	-11%	17%
COc1ccc(Cl)cc1NC(=S)NN1CCOCC1	.	4%[10 µM]	7%	-3%	.	-3%
CCOC(=O)c1c(C)oc2c(Cl)cc(NS(=O)(=O)c3ccc(Cl)c(C)c3)cc12	-1	.	.	.	.	.
CCOc1ccc2cc(-c3nnc(Nc4ccc(C)cc4)s3)c(=O)oc2c1	-2	.	.	.	.	.
COc1ccc(S(=O)(=O)Nc2cc(C(=O)NCCC(C)C)ccc2N2CCOCC2)cc1	3	-14%	14µM*	8%	-1%	-12%[38.3 µM]
O=C(Nc1nc2cc3c(cc2s1)OCCO3)c1cccs1	.	-33%[10 µM]	.	27%[9.22 µM]	.	.
Cc1ccc(/C=C/C(=O)N2CCN(S(=O)(=O)/C=C/c3ccccc3)CC2)o1	.	1%[10 µM]	.	-8%[9.22 µM]	.	.
COc1ccc(Oc2ncc3ncc(=O)n(CCc4ccccc4)c3n2)cc1	.	23%	0.89µM*	.	-4%	?
COC(=O)NC(/C(C(=O)OC)=C(\C)NCc1ccccc1)c1cccc(C)c1 (configuration not stated)	.	-7%[10 µM]	11%[13.5 µM]	.	.	.
O=C(CSc1ncnc2c1oc1ccccc12)Nc1ccccc1C(F)(F)F	?	-8%[10 µM]	-8%	-15%	?	5.6µM*
COc1ccc(C2Nc3ccccc3-c3nnc(SC)nc3O2)cc1C (configuration not stated)	1	.	.	.	.	.
SMILES	IMPase inh	HTT cytoprotect	ALDH1A1 inh	HTT aggregate	HPGD inh	IMPase Li cell
COc1ccc(C(=O)N2CCC[C@@]3(CCN(Cc4ccccc4)C3)C2)cc1	.	19%	?	.	?	9%
COc1ccc(CNC(=S)NCc2ccc(OC(C)C)cc2)cc1	.	-7%[10 µM]	14µM*	5%	-1%	0%
COC(=O)c1ccc(CSc2nnnn2-c2ccccc2)o1	3	-22%	7.1µM*	6%	-21%	11%[38.3 µM]
Cc1cc(NC(=S)Nc2cccnc2)ccc1Br	.	-14%	22µM*	-23%	.	9%
CCc1ccccc1N1CC23C=CC(O2)C(C(=O)OCC(C)C)C3C1=O (configuration not stated)	5	-2%	7%	5%	-9%	9%[38.3 µM]
C[C@H](NC(=O)c1nc[nH]c1C(=O)N[C@@H](Cc1ccccc1)C(=O)OCc1ccccc1)c1ccccc1	.	3%[10 µM]	5µM*	6%[9.22 µM]	.	3%
N#Cc1c(-c2ccccc2)cc(-c2ccccc2)nc1SCC(=O)Nc1ccc(Cl)cc1	-1	.	.	.	.	.
COc1ccc(OC)c(C2C(C#N)=C(N)Oc3cc(C)[nH]c(=O)c32)c1 (configuration not stated)	3	-29%	-1%	-1%	-13%	-8%[38.3 µM]
COC(=O)C1=C(C(=O)OC)[C@@H]2Nc3ccccc3[C@@]23C[C@@H](C(=O)OC)N(S(=O)(=O)c2ccc(C#N)cc2)C3=N1	.	-17%[10 µM]	?	.	-11%	-3%
CC(C)C[C@@H](CC(=O)N[C@@H](CCC(=O)O)CC(=O)O)NC(=O)[C@@H]1CNCC[C@H]1NC(=O)C[C@H](CCCN)NC(=O)C[C@H](CO)NC(=O)[C@@H]1CNCC[C@H]1N	.	0%[1.9 µM]	?	.	-8%	11%
NC(=O)Cn1c(=O)n(Cc2ccco2)c(=O)c2c3c(sc21)CCCCC3	9	-24%	11µM*	4%	-18%	5%[38.3 µM]
c1coc(-c2nnc(-c3cccs3)o2)c1	-9	-2%[10 µM]	?	-4%	?	13%[38.3 µM]
O=C(NCC1CCCO1)c1ccc(N2CCCCC2)nc1 (configuration not stated)	-3[1.84 µM]	8%[10 µM]	?	13%	14µM*	47%[38.3 µM]
COc1cc(OC)cc(-c2sc3ccccc3c(=O)c2I)c1	.	?	-15%	.	?	1%
Cc1cccc(N(CC(=O)NCc2ccccc2)S(C)(=O)=O)c1C	-2	.	.	.	.	.
COc1ccc(C2Oc3cc(OC)cc(OC)c3CC2O)cc1 (configuration not stated)	.	.	-7%	.	-18%	3%
O=c1c(CCc2ccccc2)nc2cnc(Oc3ccccc3)nc2n1C1CC1	.	-99%	11µM*	.	.	0%
Cc1n[nH]c(C)c1CNCc1c(C(=O)N2CCCCCCC2)nc2ccc(Cl)cn12	.	13%[10 µM]	.	-9%[9.22 µM]	.	.
C[C@@H](O)CCC[C@H](O)/C=C/[C@@H]1[C@@H](C/C=C\CCCC(=O)O)[C@@H](O)C[C@H]1O	.	-24%	-3%	.	-3%	9%
COc1ccc(S(=O)(=O)N(C(C)=O)c2ccc(OC(C)=O)c3ccccc23)cc1[N+](=O)[O-]	3	-4%[10 µM]	7.1µM*	6.3µM*	.	.
COc1ccc(-c2n(CC(=O)OC3CC(C)CCC3C(C)C)c3ccccc3[n+]2C)cc1 (configuration not stated)	.	9%[10 µM]	6.3µM*	1%[9.22 µM]	.	20%
COc1ccc(CNc2nc3ccccc3n2Cc2ccc(C)cc2)cc1OC	.	-8%[10 µM]	-6%	-17%	-16%	-2%
COc1ccc(S(=O)(=O)O/N=C2\CCSc3ccc(C)cc32)cc1	2	9%[10 µM]	7.1µM*	-10%	-7%	60%[38.3 µM]

Source: PubChem BioAssay
